Compounds without any hit were thinned out: in the full panel of roughly 83,000, 20% have a hit.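 Results are percent growth after 48 hours of single-concentration exposure. 100 means growth as in untreated cells, lower positive values show inhibition; negative values down to -100 show cell death.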 The source made the active and inactive calls. Rule for the calls: active = growth percent below 10; inactive = the rest.
Legend:
Experiment in all cases: NCI-60 one-dose screen, 48 h (100 = growth as untreated, 0 = no growth, -100 = all killed)
Conditions in all cases: 10 µM unless noted
SR leukemia = system: SR leukemia
RPMI-8226 leukemia = system: RPMI-8226 leukemia
OVCAR-8 ovarian = system: OVCAR-8 ovarian
OVCAR-5 ovarian = system: OVCAR-5 ovarian
OVCAR-4 ovarian = system: OVCAR-4 ovarian
SK-OV-3 ovarian = system: SK-OV-3 ovarian
IGROV1 ovarian = system: IGROV1 ovarian
OVCAR-3 ovarian = system: OVCAR-3 ovarian
HS 578T breast = system: HS 578T breast
NCI/ADR-RES ovarian = system: NCI/ADR-RES ovarian
T-47D breast = system: T-47D breast
MDA-MB-435 melanoma = system: MDA-MB-435 melanoma
SW-620 colon = system: SW-620 colon
MCF7 breast = system: MCF7 breast
HCT-116 colon = system: HCT-116 colon
HCC-2998 colon = system: HCC-2998 colon
KM12 colon = system: KM12 colon
BT-549 breast = system: BT-549 breast

Measured: growth

N=c1c2cc(-c3ccccc3)oc2ncn1/N=C/c1ccc(Cl)cc1
inactive: SR leukemia 35.3% | RPMI-8226 leukemia 80.9% | OVCAR-8 ovarian 95.7% | OVCAR-5 ovarian 51.7% | OVCAR-4 ovarian 17.1% | SK-OV-3 ovarian 99.7% | IGROV1 ovarian 53.5% | HS 578T breast 81.7% | NCI/ADR-RES ovarian 49.6% | T-47D breast 81% | MDA-MB-435 melanoma 72.6% | SW-620 colon 29.5% | MCF7 breast 70.8% | HCT-116 colon 66.6% | HCC-2998 colon 102% | KM12 colon 31%
active: OVCAR-3 ovarian 6.82%

CCCCCc1ccc(S(=O)(=O)Nc2cccc(-c3csc(NC(=O)CCCCCN4CCN(CCO)CC4)n3)c2)cc1
active: SR leukemia -19.2% | RPMI-8226 leukemia 7.46%
inactive: OVCAR-8 ovarian 96.7% | OVCAR-5 ovarian 91.6% | OVCAR-4 ovarian 80.8% | SK-OV-3 ovarian 96.8% | IGROV1 ovarian 84.5% | OVCAR-3 ovarian 75.6% | HS 578T breast 86.1% | NCI/ADR-RES ovarian 99.6% | T-47D breast 73.5% | MDA-MB-435 melanoma 36.8% | SW-620 colon 25.6% | MCF7 breast 19.8% | HCT-116 colon 30.3% | HCC-2998 colon 41.5% | KM12 colon 88%

Clc1cccc(/C=N/Nc2nc(N/N=C/c3cccc(Cl)c3Cl)nc(N3CCCCC3)n2)c1Cl
active: OVCAR-3 ovarian 8.19%
inactive: SR leukemia 33.4% | RPMI-8226 leukemia 93.4% | OVCAR-8 ovarian 72.9% | OVCAR-5 ovarian 94% | OVCAR-4 ovarian 71.5% | SK-OV-3 ovarian 105% | IGROV1 ovarian 79.6% | NCI/ADR-RES ovarian 67.4% | T-47D breast 48.3% | BT-549 breast 97.3% | MDA-MB-435 melanoma 68.8% | SW-620 colon 42.6% | MCF7 breast 71.2% | HCT-116 colon 48.8% | HCC-2998 colon 97.4% | KM12 colon 67.2%

CS(=O)(=O)Nc1cc(-c2ccc3ncc(C#N)c(Nc4cccc(Cl)c4F)c3c2)cnc1Cl
inactive: OVCAR-8 ovarian 10.6% | OVCAR-5 ovarian 21.2% | OVCAR-4 ovarian 19.1% | NCI/ADR-RES ovarian 33.7%
active: SR leukemia 1.4% | RPMI-8226 leukemia -36.9% | SK-OV-3 ovarian -18.2% | IGROV1 ovarian -43.8% | OVCAR-3 ovarian -12.8% | T-47D breast -8.48% | BT-549 breast -4.23% | MDA-MB-435 melanoma 3.99% | SW-620 colon 4.99% | MCF7 breast 3.98% | HCT-116 colon -14.8% | HCC-2998 colon -22.1% | KM12 colon 3.37%

CNC(=O)c1cc(-c2ccc(NC(=S)Nc3cc(C(F)(F)F)cc(C(F)(F)F)c3)cc2)nc2cccnc12
inactive: SR leukemia 71.8% | RPMI-8226 leukemia 93.7% | OVCAR-8 ovarian 100% | OVCAR-5 ovarian 102% | OVCAR-4 ovarian 75.3% | SK-OV-3 ovarian 102% | IGROV1 ovarian 75.9% | OVCAR-3 ovarian 106% | HS 578T breast 93.9% | NCI/ADR-RES ovarian 105% | T-47D breast 85.1% | SW-620 colon 98.1% | MCF7 breast 59.6% | HCT-116 colon 99% | KM12 colon 98.6%

C=C(C)[C@@H]1CC[C@]2(C(=O)NCCCCCN(CCC#N)CCC#N)CC[C@]3(C)[C@H](CC[C@@H]4[C@@]5(C)CCC(=O)C(C)(C)[C@@H]5CC[C@]43C)[C@@H]12
inactive: SR leukemia 80.4% | RPMI-8226 leukemia 79.7% | OVCAR-8 ovarian 106% | OVCAR-5 ovarian 96.2% | OVCAR-4 ovarian 86% | SK-OV-3 ovarian 118% | IGROV1 ovarian 97.6% | OVCAR-3 ovarian 111% | NCI/ADR-RES ovarian 108% | T-47D breast 106% | BT-549 breast 92.9% | MDA-MB-435 melanoma 99.7% | SW-620 colon 97.4% | MCF7 breast 86.2% | HCT-116 colon 95.5% | HCC-2998 colon 110% | KM12 colon 101%

COc1cc(/C=C2\C(=O)Nc3ccccc32)ccc1OCc1ccc(F)cc1
inactive: SR leukemia 90.1% | RPMI-8226 leukemia 107% | OVCAR-8 ovarian 102% | OVCAR-5 ovarian 107% | OVCAR-4 ovarian 103% | SK-OV-3 ovarian 114% | IGROV1 ovarian 101% | OVCAR-3 ovarian 117% | NCI/ADR-RES ovarian 102% | T-47D breast 107% | BT-549 breast 116% | MDA-MB-435 melanoma 103% | SW-620 colon 106% | MCF7 breast 87.8% | HCT-116 colon 107% | HCC-2998 colon 119% | KM12 colon 101%

CNC(=O)c1cc(N2CCc3cc(NC(=O)Nc4ccc(Cl)c(C(F)(F)F)c4)ccc32)ccn1
inactive: SR leukemia 45.8% | RPMI-8226 leukemia 33.6% | OVCAR-8 ovarian 62.8% | OVCAR-5 ovarian 106% | OVCAR-4 ovarian 55.9% | SK-OV-3 ovarian 86.6% | IGROV1 ovarian 57.8% | OVCAR-3 ovarian 51.9% | NCI/ADR-RES ovarian 55% | T-47D breast 49.2% | BT-549 breast 72.3% | MDA-MB-435 melanoma 53.3% | SW-620 colon 88.2% | MCF7 breast 29.8% | HCT-116 colon 39.4% | HCC-2998 colon 53.7% | KM12 colon 17%

COc1ccc(/C=N/NC(=O)c2cn(C3CC3)c3c(OC)c(N4CC5CCCNC5C4)c(F)cc3c2=O)cc1 (stereo not drawn)
inactive: RPMI-8226 leukemia 64.2% | OVCAR-8 ovarian 94.8% | OVCAR-5 ovarian 97.5% | OVCAR-4 ovarian 87.9% | SK-OV-3 ovarian 102% | IGROV1 ovarian 75.3% | OVCAR-3 ovarian 83.1% | HS 578T breast 99.1% | NCI/ADR-RES ovarian 91% | T-47D breast 85.9% | SW-620 colon 92.1% | MCF7 breast 70.8% | HCT-116 colon 53.6%
active: SR leukemia -3.21%

N/C(=N\C(N)=N\c1nc2ccccc2s1)c1ccc2ccccc2c1
active: SR leukemia -17.6%
inactive: RPMI-8226 leukemia 76.7% | OVCAR-8 ovarian 84.8% | OVCAR-5 ovarian 102% | OVCAR-4 ovarian 85% | SK-OV-3 ovarian 116% | IGROV1 ovarian 55.3% | OVCAR-3 ovarian 109% | HS 578T breast 90.9% | NCI/ADR-RES ovarian 30.3% | T-47D breast 79.2% | MDA-MB-435 melanoma 88.9% | SW-620 colon 110% | MCF7 breast 79.3% | HCT-116 colon 63.5% | KM12 colon 59.5%

O=C(c1ccc(Cl)cc1)C1[C@H](c2ccc(Cl)cc2)[C@@H](c2ccccc2)NC12C(=O)Nc1ccccc12 (stereo partly drawn)
inactive: RPMI-8226 leukemia 40.1% | OVCAR-8 ovarian 64% | OVCAR-5 ovarian 71% | OVCAR-4 ovarian 59.7% | SK-OV-3 ovarian 102% | IGROV1 ovarian 44.9% | OVCAR-3 ovarian 47.7% | HS 578T breast 67.1% | NCI/ADR-RES ovarian 52.2% | T-47D breast 40.1% | MDA-MB-435 melanoma 49.1% | SW-620 colon 54% | MCF7 breast 13.2% | HCT-116 colon 26.1% | HCC-2998 colon 34.5% | KM12 colon 30.7%
active: SR leukemia 3.54%

C=CCOc1cccc(/C=C2\SC(=S)N(C3CC(=O)N(c4ccc(Br)cc4)C3=O)C2=O)c1 (stereo not drawn)
inactive: SR leukemia 93.7% | RPMI-8226 leukemia 96.4% | OVCAR-8 ovarian 99.9% | OVCAR-5 ovarian 108% | OVCAR-4 ovarian 109% | SK-OV-3 ovarian 88% | IGROV1 ovarian 103% | OVCAR-3 ovarian 108% | NCI/ADR-RES ovarian 99.9% | T-47D breast 95.9% | BT-549 breast 109% | MDA-MB-435 melanoma 109% | SW-620 colon 108% | MCF7 breast 90.7% | HCT-116 colon 100% | HCC-2998 colon 115% | KM12 colon 97.6%

CCCCCc1ccc(S(=O)(=O)Nc2cc(-c3csc(NC(=O)CN4CCN(C)CC4)n3)ccc2N2CCN(C)CC2)cc1
active: SR leukemia -40.7% | RPMI-8226 leukemia -28.5% | OVCAR-4 ovarian -44.3% | IGROV1 ovarian 7.21% | OVCAR-3 ovarian -34.7% | T-47D breast -49.9% | MDA-MB-435 melanoma -78.6% | SW-620 colon -55.1% | MCF7 breast -85.9% | HCT-116 colon -70.9% | HCC-2998 colon -25.2%
inactive: OVCAR-8 ovarian 19.5% | OVCAR-5 ovarian 18.4% | SK-OV-3 ovarian 18.2% | NCI/ADR-RES ovarian 19.1% | BT-549 breast 77.5% | KM12 colon 38.9%

O=C(Nc1ccc2c(ccn2Cc2ccccn2)c1)c1ccnnc1
inactive: SR leukemia 101% | RPMI-8226 leukemia 94.4% | OVCAR-8 ovarian 104% | OVCAR-5 ovarian 95% | OVCAR-4 ovarian 68.3% | SK-OV-3 ovarian 105% | IGROV1 ovarian 80.3% | OVCAR-3 ovarian 106% | HS 578T breast 102% | NCI/ADR-RES ovarian 114% | T-47D breast 97.9% | SW-620 colon 101% | MCF7 breast 102% | HCT-116 colon 93.2% | HCC-2998 colon 120%

Cn1ccnc1C(=O)/C=C/c1ccc(NC(=O)c2c(F)c(F)c(F)c(F)c2F)cc1
inactive: SR leukemia 70.2% | RPMI-8226 leukemia 80.6% | OVCAR-8 ovarian 102% | OVCAR-5 ovarian 111% | OVCAR-4 ovarian 106% | SK-OV-3 ovarian 129% | IGROV1 ovarian 98.9% | OVCAR-3 ovarian 107% | NCI/ADR-RES ovarian 108% | T-47D breast 103% | BT-549 breast 98.2% | MDA-MB-435 melanoma 107% | SW-620 colon 105% | MCF7 breast 70.8% | HCT-116 colon 101% | HCC-2998 colon 125% | KM12 colon 105%

Cn1cc(-c2cc(N)n3nc(-c4cn(C)c5ccccc45)cc3n2)c2ccccc21
inactive: RPMI-8226 leukemia 18.7% | OVCAR-8 ovarian 85.4% | OVCAR-5 ovarian 114% | OVCAR-4 ovarian 95% | SK-OV-3 ovarian 137% | IGROV1 ovarian 104% | OVCAR-3 ovarian 101% | NCI/ADR-RES ovarian 91.3% | T-47D breast 90% | BT-549 breast 128% | SW-620 colon 85.9% | MCF7 breast 44.8% | HCT-116 colon 62.1% | HCC-2998 colon 78.5% | KM12 colon 72.7%
active: SR leukemia -9.33% | MDA-MB-435 melanoma 0.548%

CCNC(=O)Oc1ccc(/C(=C(/C)c2ccccc2)c2ccc(OCCN3CCCCCC3)cc2)cc1
active: SR leukemia 0.632% | RPMI-8226 leukemia -32.8% | OVCAR-8 ovarian 7.06% | OVCAR-3 ovarian 6.04% | T-47D breast 2.6% | BT-549 breast -3.35% | MDA-MB-435 melanoma -35.5% | SW-620 colon -42.9% | MCF7 breast 7% | HCT-116 colon -78% | KM12 colon 5.22%
inactive: OVCAR-5 ovarian 35.1% | OVCAR-4 ovarian 36.4% | SK-OV-3 ovarian 51.8% | IGROV1 ovarian 32.9% | NCI/ADR-RES ovarian 24.4% | HCC-2998 colon 25.3%

Cc1cc(C(NC(=O)CCCCCNc2cccc3c2C(=O)N(C2CCC(=O)NC2=O)C3=O)c2ccc3c(c2)OC(F)(F)O3)c(O)c2ncccc12 (stereo not drawn)
inactive: SR leukemia 26.2% | RPMI-8226 leukemia 34.7% | OVCAR-8 ovarian 38.6% | OVCAR-5 ovarian 73.2% | OVCAR-4 ovarian 73.1% | SK-OV-3 ovarian 109% | IGROV1 ovarian 37.5% | OVCAR-3 ovarian 38.3% | NCI/ADR-RES ovarian 104% | T-47D breast 67.6% | BT-549 breast 36.6% | MDA-MB-435 melanoma 27.8% | SW-620 colon 40.2% | MCF7 breast 29.5% | HCT-116 colon 27.8% | HCC-2998 colon 79.2% | KM12 colon 39.9%
